High-throughput results from PubChem BioAssay.
This is one part of a sample in which hits are shown more often than they occur.
Tg IFNy HTS: T. gondii growth inhibition under IFN-gamma | actives 3.8% (n = 69,000) | activity change, negative = inhibition, % (concentration not given with the values) | Toxoplasma gondii growth in IFN-gamma-treated host cells; hits give low values; in the data active = activity change below about -70%, passing the limit was not always enough;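 note: host cells are HeLa cells infected with Toxoplasma gondii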
Numbers without * were called inactive; i = inactive.

SMILES	Tg IFNy HTS
O=C(Cn1ncc2c(N3CCN(c4ccccn4)CC3)ncnc21)NCc1ccco1	-97*
O=C(c1ccc2c(c1)OCO2)N1CCc2c([nH]c3ccccc23)C1c1ccc(F)cc1 (stereo not drawn)	-109*
Cc1ccc(CN2CCC(CNC(=O)C(C)n3c4ccccc4c4cnn(C)c(=O)c43)C2)cc1 (stereo not drawn)	-104*
CC1(C)Cc2c(sc3ncnc(N)c23)CO1	7
Cc1oc(-c2ccc(Cl)cc2)nc1CSc1nc2c(=O)[nH]cnc2n1-c1ccccc1	-27
Cn1cnc(S(=O)(=O)N2CCCC(c3cccc(C(=O)Nc4nccs4)n3)C2)c1 (stereo not drawn)	12
COc1ccc([C@@H]2C[C@H](NC(C)=O)C[C@H](CC(C)C)O2)c(OC)c1OC	-1
CCSc1nc2ccc(-n3cnnc3)cc2o1	-67
Cc1oc2c(O)c(O)ccc2c(=O)c1-c1ccccc1	43
CCc1ccccc1-c1cccc(N2CCNCC2)n1	-6
Cc1ccc2nc(NC(=O)C(C)(C)C)[nH]c(=O)c2c1	239
Cc1cc(-c2ccccc2CO)ccc1NC(=O)c1cccnc1	-28
Cc1cc(C)n(-c2cccc(-c3ncccc3NC(=O)C(C)C)c2)n1	6
Cc1ccc(C(=O)Nc2ccc(-c3nc(Cn4cccn4)c(C)o3)cc2)cc1	-47
O=C(c1cscn1)N1C[C@H](Oc2ccccn2)[C@@H]2OCCC[C@@H]21	-3
COCCN1C2COCC1CN(Cc1nccs1)C2	2
O=C1CCC2(CCCN(C(=O)NCc3ccccc3)CC2)N1 (stereo not drawn)	2
O=C(NCc1csc(N2CCOCC2)n1)c1cccc2ccnn12	33
CS(=O)(=O)N1[C@H](C#N)[C@@H](c2ccc(C#Cc3cccc(F)c3)cc2)[C@@H]1CO	-1
COc1ccc2[nH]c(=O)c(CN(C)C(C)C(=O)N(C)C)cc2c1 (stereo not drawn)	13
Cc1ccsc1[C@@H]1CCN(C(=O)c2cccc(=O)[nH]2)C[C@H]1O	1
COC(=O)c1cc(C)nc2c1c(=O)n(Cc1nc(-c3ccccc3)oc1C)c(=O)n2-c1ccccc1	-15
Cc1ccc(CN2CCC(CNC(=O)Cn3c4ccccc4c4cnn(C)c(=O)c43)C2)cc1 (stereo not drawn)	21
CCc1cc(-c2ccc3c(c2)OCCO3)ccc1NC(C)=O	136
Clc1ccc(CSc2n[nH]c(-c3ccccn3)n2)cc1	-62
SMILES	Tg IFNy HTS
Cc1ccc(-c2nnc(-c3nc(NCCC4=CCCCC4)c4ccccc4n3)o2)cc1	i
COc1cccc(CNC(=O)c2c(O)c3cccnc3n(-c3ccc(F)cc3)c2=O)c1	163
Cc1ccc(C)c(-n2c(C)cn3c4c(=O)n(CCN5CCOCC5)c(=O)n(C)c4nc23)c1	-76*
Cc1noc(C)c1CN(C)Cc1cnc2c(-c3ccccc3)cnn2c1	25
CCc1nc2cc(NC(=O)COc3ccccc3-c3nc(C)no3)ccc2n1CC	-74*
Cc1ccc(NC(=O)c2cc(-c3cnc(N4CCCC4)nc3)cn2CC2CC2)cn1	-22
Cc1ccc2c(c1)CN(Cc1coc3ccc(C)cc3c1=O)CC(C)O2 (stereo not drawn)	10
CCOc1ccccc1NC(=O)C(=O)NCCc1csc(-c2ccc(Cl)cc2)n1	-51
CN(C)CC(=O)N1CC[C@@H]2C[C@H](c3ccncn3)O[C@H]2C1	2
Cc1ccc2c(c1)NC1(CCN(C(=O)NCc3ccco3)CC1)c1cccn1-2	77
CCn1c(SCc2nc(-c3cccc(C)c3)oc2C)nc2c(=O)[nH]cnc21	93
CCN1CCN(CCNC(=O)c2csc(-c3ccc(N4CCCC4)nc3)n2)CC1	-81*
COc1ccc2c3c([nH]c2c1)C1(NCC3)C(=O)Nc2ccccc21 (stereo not drawn)	38
CO[C@@H]1CN(C)C(=O)c2cc(NC(=O)Nc3c(C)noc3C)ccc2OC[C@H](C)NC[C@H]1C	207
CN1Cc2c(C(=O)Nc3cccc(Cl)c3)ncn2-c2ccccc2S1(=O)=O	-7
CCCCOc1ccc2c(=O)c(-c3cc(C(=O)OC)oc3C)c(C(F)(F)F)oc2c1C	-108*
COc1ccc2c(c1)OCC(Cc1ccc(OC)c(OC)c1)C2=O (stereo not drawn)	-3
CS(=O)(=O)N(CCc1ccccc1)CC(=O)O	-6
Cc1oc(-c2ccc(C(=O)NCCc3ccco3)cc2)nc1CN1CCN(c2ccccc2)CC1	17
Nc1ncn([C@@H]2O[C@H](CO)[C@@H](O)[C@H]2O)c(=O)n1	-41
CCOc1ccc(C2c3[nH]c4ccccc4c3CCN2C(=O)c2ccc(F)cc2)cc1 (stereo not drawn)	-89*
O=c1[nH]c2ccccc2c(O)c1-c1nc(-c2ccc(F)c(Br)c2)no1	-14
O=c1[nH]nc(SCc2ccc(Cl)cc2)n1C1CC2C=CC1C2 (stereo not drawn)	24
CSc1nnc(C2CCCN2C(=O)C2(c3ccc(Cl)cc3)CCCCC2)n1C (stereo not drawn)	23
Cc1cc(NC(=O)C2CCCC2)n(-c2ncnc3c2cnn3-c2ccc(F)cc2)n1	37
SMILES	Tg IFNy HTS
Cc1nc(-c2cccc(F)c2)sc1CCNC(=O)c1cc2ccccc2oc1=O	51
C[C@]12CCC3c4ccc(O)cc4CCC3C1C[C@@H](O)[C@@H]2O (stereo partly drawn)	-4
Cc1cc(C)n(CC(C)NC(=O)CNS(=O)(=O)c2cccc3cccnc23)n1 (stereo not drawn)	-4
Cc1ccccc1S(=O)(=O)N1CC[C@@H]2[C@H]1c1cc(-c3cccc(F)c3)ccc1N(C)[C@H]2CO	-68
N#Cc1c(N)nc(Sc2ccc(Cl)cc2)c(C#N)c1-c1ccccc1	-92*
CO[C@H]1CC[C@H]2CCOc3c(C#N)cccc3C(=O)N(C)C[C@@H](OC)[C@H](C)C(=O)N(C)C[C@@H]1O2	-18
O=C1NCC(c2ccccc2)Oc2ccccc21 (stereo not drawn)	-27
O=C(NCC(c1cccnc1)c1c[nH]c2ccccc12)Nc1ccccc1C(F)(F)F (stereo not drawn)	114
CCOC(=O)Cc1ccc(NC(=O)N2CCC3(CC2)c2cccn2-c2ccc(C)cc2N3CC)cc1	-35
c1csc(-c2[nH]ncc2-c2ccnc(N3CCOCC3)n2)c1	-106*
CCNC(=O)[C@@H]1C[C@H](N)CN1C(=O)C1(c2ccc(OC)cc2)CCCC1	-50
Cc1cnn(Cc2nc(-c3ccc(NC(=O)c4ccc(F)cc4)cc3)oc2C)c1	-82*
CCN(CC)Cc1ccc2cc(COC(=O)Nc3ccc(C(=O)NO)cc3)ccc2c1	-83*
COc1ccc(-c2nc3c(s2)CN(S(=O)(=O)c2ccccc2C)CC3)cc1OC	-94*
